According to PubChem BioAssay (NCI):
This is part of a sample that, as a whole, favours compounds with a hit. Of some 83,000 tested, about 20% had one in any assay.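 The test compound was applied at a single concentration to cells in 96-well plates for 48 hours, and percent growth was recorded.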 Calls of active or inactive are those of the source. The calls were made as follows: active = growth percent below 10; inactive = the rest.

What was measured:
Assay in all cases: NCI-60 one-dose screen, 48 h (100 = growth as untreated, 0 = no growth, -100 = all killed)
SR leukemia = conditions: 10 µM unless noted
RPMI-8226 leukemia = conditions: 10 µM unless noted
OVCAR-8 ovarian = conditions: 10 µM unless noted
OVCAR-5 ovarian = conditions: 10 µM unless noted
OVCAR-4 ovarian = conditions: 10 µM
SK-OV-3 ovarian = conditions: 10 µM unless noted
IGROV1 ovarian = conditions: 10 µM unless noted
OVCAR-3 ovarian = conditions: 10 µM unless noted
HS 578T breast = conditions: 10 µM unless noted
T-47D breast = conditions: 10 µM unless noted
BT-549 breast = conditions: 10 µM unless noted
MDA-MB-435 melanoma = conditions: 10 µM unless noted
SW-620 colon = conditions: 10 µM unless noted
MCF7 breast = conditions: 10 µM unless noted
HCT-116 colon = conditions: 10 µM unless noted
HCC-2998 colon = conditions: 10 µM unless noted
KM12 colon = conditions: 10 µM unless noted
NCI/ADR-RES ovarian = conditions: 10 µM unless noted

Measured: growth

COc1ncnc2c(-c3ccccc3)cn(COCc3ccccc3)c12
inactive: SR leukemia 18.2% | RPMI-8226 leukemia 29.2% | OVCAR-8 ovarian 26.6% | OVCAR-5 ovarian 110% | OVCAR-4 ovarian 54.4% | SK-OV-3 ovarian 82.7% | IGROV1 ovarian 71% | OVCAR-3 ovarian 62.8% | HS 578T breast 81.2% | T-47D breast 14% | BT-549 breast 36.6% | MDA-MB-435 melanoma 29.7% | SW-620 colon 67.4% | MCF7 breast 48.1% | HCT-116 colon 41.7% | HCC-2998 colon 70% | KM12 colon 42.5%

Cc1ccc(Oc2c(/C=N/NC(=O)Cn3c(=O)sc4ccccc43)c(C)nn2-c2ccccc2)cc1
inactive: SR leukemia 41.8% | RPMI-8226 leukemia 32.8% | OVCAR-8 ovarian 54.8% | OVCAR-5 ovarian 74.1% | OVCAR-4 ovarian 46.2% | SK-OV-3 ovarian 66.6% | IGROV1 ovarian 44.4% | OVCAR-3 ovarian 54.2% | HS 578T breast 63.2% | NCI/ADR-RES ovarian 50.2% | MDA-MB-435 melanoma 61.7% | SW-620 colon 68.4% | MCF7 breast 31.1% | HCT-116 colon 37% | HCC-2998 colon 69.2% | KM12 colon 49.3%

CCN(CC)c1cc(N)c(Cc2c(N)cc(N(CC)CC)cc2Cl)c(Cl)c1
inactive: SR leukemia 34.8% | OVCAR-8 ovarian 37.3% | OVCAR-5 ovarian 92.3% | OVCAR-4 ovarian 23.8% | SK-OV-3 ovarian 49.8% | IGROV1 ovarian 54.7% | OVCAR-3 ovarian 47.2% | HS 578T breast 56% | NCI/ADR-RES ovarian 81.5% | BT-549 breast 24.9% | MDA-MB-435 melanoma 38.7% | SW-620 colon 80% | HCT-116 colon 38.3% | HCC-2998 colon 47%
active: RPMI-8226 leukemia 3.27%

CN(C)CCCNc1nc(-c2cccc(C(Cl)(Cl)Cl)c2)nc(C(Cl)(Cl)Cl)n1
inactive: SR leukemia 77.8% | RPMI-8226 leukemia 99.5% | OVCAR-8 ovarian 101% | OVCAR-5 ovarian 106% | OVCAR-4 ovarian 107% | SK-OV-3 ovarian 111% | IGROV1 ovarian 94.4% | OVCAR-3 ovarian 117% | HS 578T breast 91.8% | T-47D breast 109% | SW-620 colon 98.8% | MCF7 breast 93.5% | HCT-116 colon 92.9% | HCC-2998 colon 107% | KM12 colon 111%

COc1cc(OC)c(/C=C/C(=O)c2c(N)cc(OC)cc2OC)c(OC)c1
active: SK-OV-3 ovarian 5.56% | OVCAR-3 ovarian -45.5% | NCI/ADR-RES ovarian -16.2% | MDA-MB-435 melanoma -27.3%
inactive: SR leukemia 29.2% | RPMI-8226 leukemia 13.5% | OVCAR-8 ovarian 19.9% | OVCAR-5 ovarian 29.7% | OVCAR-4 ovarian 80.1% | IGROV1 ovarian 32.5% | T-47D breast 49.9% | BT-549 breast 19.3% | SW-620 colon 15% | MCF7 breast 25% | HCT-116 colon 14.8% | HCC-2998 colon 29.4% | KM12 colon 11.5%

COc1ccc(/C=C/C(=C/c2c(O)[nH]c3cc(Br)ccc23)N=O)cc1
inactive: SR leukemia 70.2% | RPMI-8226 leukemia 123% | OVCAR-8 ovarian 104% | OVCAR-5 ovarian 110% | OVCAR-4 ovarian 101% | SK-OV-3 ovarian 114% | IGROV1 ovarian 103% | OVCAR-3 ovarian 114% | NCI/ADR-RES ovarian 111% | T-47D breast 103% | BT-549 breast 106% | MDA-MB-435 melanoma 108% | SW-620 colon 113% | MCF7 breast 104% | HCT-116 colon 99.7% | HCC-2998 colon 121% | KM12 colon 97.1%

COc1ccc(C2NC(=O)C(C#N)c3c2sc2c(F)cccc32)cc1 (configuration not stated)
active: OVCAR-3 ovarian 0.617% | MDA-MB-435 melanoma -9.11%
inactive: SR leukemia 22.2% | RPMI-8226 leukemia 63.2% | OVCAR-8 ovarian 69.8% | OVCAR-5 ovarian 85.6% | OVCAR-4 ovarian 71.4% | SK-OV-3 ovarian 63.2% | IGROV1 ovarian 41.1% | NCI/ADR-RES ovarian 27.3% | T-47D breast 80.2% | BT-549 breast 56.4% | SW-620 colon 24.4% | MCF7 breast 32.7% | HCT-116 colon 37.5% | HCC-2998 colon 91.5% | KM12 colon 41%

CCCCN(CCCC)CC(O)c1ccc(OCc2ccccc2)c2ccccc12 (configuration not stated)
active: SR leukemia 9.33%
inactive: RPMI-8226 leukemia 77.3% | OVCAR-8 ovarian 89.6% | OVCAR-5 ovarian 98.4% | OVCAR-4 ovarian 93.3% | SK-OV-3 ovarian 92.4% | IGROV1 ovarian 61.8% | OVCAR-3 ovarian 69.2% | NCI/ADR-RES ovarian 77.7% | T-47D breast 87.5% | BT-549 breast 111% | MDA-MB-435 melanoma 51.2% | SW-620 colon 72.6% | MCF7 breast 95.7% | HCT-116 colon 53.5% | HCC-2998 colon 70% | KM12 colon 74.2%

COc1ccc(NC(=O)Nc2ccc(-c3cccnc3)cc2N2CCC(CO)CC2)cc1
inactive: SR leukemia 95.2% | RPMI-8226 leukemia 54.4% | OVCAR-8 ovarian 79.1% | OVCAR-5 ovarian 49.6% | OVCAR-4 ovarian 73.8% | SK-OV-3 ovarian 71.7% | IGROV1 ovarian 110% | OVCAR-3 ovarian 40.2% | HS 578T breast 62.6% | NCI/ADR-RES ovarian 64.4% | MDA-MB-435 melanoma 26% | SW-620 colon 65.2% | MCF7 breast 31.8% | HCT-116 colon 12.5% | HCC-2998 colon 42% | KM12 colon 38.8%

COc1ccc2c(c1)C(C)Cc1c(Cl)nc(C)nc1N2C (configuration not stated)
inactive: SR leukemia 14.6% | RPMI-8226 leukemia 29.4% | OVCAR-8 ovarian 24.2% | OVCAR-5 ovarian 56.2% | OVCAR-4 ovarian 54.9% | SK-OV-3 ovarian 19.1% | IGROV1 ovarian 55.7% | HS 578T breast 27.3% | SW-620 colon 24.8% | MCF7 breast 19.7% | HCT-116 colon 12.2% | HCC-2998 colon 30.3% | KM12 colon 21%
active: OVCAR-3 ovarian 6.18% | NCI/ADR-RES ovarian 4.74% | MDA-MB-435 melanoma -20.5%

O=C1/C(=C\c2cn(CC(O)CN3CCCCC3)c3ccccc23)c2ccccc2N1c1c(Cl)cccc1Cl (configuration not stated)
active: SR leukemia -13% | RPMI-8226 leukemia -25.7% | OVCAR-8 ovarian -86.8% | OVCAR-5 ovarian -92.7% | OVCAR-4 ovarian -68.6% | SK-OV-3 ovarian -99.7% | IGROV1 ovarian -70.2% | OVCAR-3 ovarian -99.6% | HS 578T breast -55.3% | NCI/ADR-RES ovarian -56% | BT-549 breast -86.1% | MDA-MB-435 melanoma -93.3% | SW-620 colon -91.8% | MCF7 breast -77.5% | HCT-116 colon -78.6% | HCC-2998 colon -82.4% | KM12 colon -95.3%

CC(C)c1ccc(C(=O)Nc2nc3ccc(O)cc3s2)cc1
inactive: SR leukemia 17.1% | RPMI-8226 leukemia 28.9% | OVCAR-8 ovarian 40.6% | OVCAR-5 ovarian 40.6% | OVCAR-4 ovarian 33.9% | SK-OV-3 ovarian 89.2% | IGROV1 ovarian 49.1% | OVCAR-3 ovarian 54.1% | HS 578T breast 72.3% | NCI/ADR-RES ovarian 25.7% | MDA-MB-435 melanoma 22% | SW-620 colon 16% | HCT-116 colon 39.6% | KM12 colon 15.7%
active: MCF7 breast 9.03% | HCC-2998 colon -8.31%

O=[N+]([O-])c1cc(CCl)ccc1OCCBr
inactive: SR leukemia 102% | RPMI-8226 leukemia 93.5% | OVCAR-8 ovarian 101% | OVCAR-5 ovarian 108% | OVCAR-4 ovarian 97% | SK-OV-3 ovarian 102% | IGROV1 ovarian 107% | OVCAR-3 ovarian 105% | HS 578T breast 108% | NCI/ADR-RES ovarian 110% | MDA-MB-435 melanoma 104% | SW-620 colon 106% | MCF7 breast 89.7% | HCT-116 colon 93.9% | HCC-2998 colon 104% | KM12 colon 113%

CCOC(=O)COc1ccc2c(c1)O/C(=C\c1ccc(O)cc1)C2=O
inactive: SR leukemia 93.8% | RPMI-8226 leukemia 119% | OVCAR-8 ovarian 105% | OVCAR-5 ovarian 102% | OVCAR-4 ovarian 108% | SK-OV-3 ovarian 117% | IGROV1 ovarian 106% | OVCAR-3 ovarian 106% | NCI/ADR-RES ovarian 108% | T-47D breast 99.9% | BT-549 breast 101% | MDA-MB-435 melanoma 102% | SW-620 colon 104% | MCF7 breast 105% | HCT-116 colon 105% | HCC-2998 colon 111% | KM12 colon 110%

CC1(C)S[C@@H]2[C@H](NC(=O)[C@H](C(=O)O)c3cccs3)C(=O)N2[C@H]1C(=O)O
inactive: SR leukemia 102% | RPMI-8226 leukemia 117% | OVCAR-8 ovarian 98.7% | OVCAR-5 ovarian 100% | OVCAR-4 ovarian 112% | SK-OV-3 ovarian 105% | IGROV1 ovarian 109% | OVCAR-3 ovarian 111% | NCI/ADR-RES ovarian 102% | T-47D breast 102% | BT-549 breast 96.2% | MDA-MB-435 melanoma 106% | SW-620 colon 113% | MCF7 breast 110% | HCT-116 colon 108% | HCC-2998 colon 103% | KM12 colon 106%

C#CCC(C(=O)OCC)C(=O)OCC
inactive: SR leukemia 99.9% | RPMI-8226 leukemia 102% | OVCAR-8 ovarian 105% | OVCAR-5 ovarian 94.9% | OVCAR-4 ovarian 128% | SK-OV-3 ovarian 99.5% | IGROV1 ovarian 117% | OVCAR-3 ovarian 103% | HS 578T breast 104% | NCI/ADR-RES ovarian 105% | MDA-MB-435 melanoma 97.8% | SW-620 colon 106% | MCF7 breast 98% | HCT-116 colon 105% | HCC-2998 colon 101% | KM12 colon 106%
